{"source": "the supplement of paper PMC10338343", "note": "± gives the standard deviation.", "data": [{"test_system": "MILI (PIWIL2) piRISC loaded with L1MC piRNA (26 nt)", "test": "pre-steady-state target cleavage rate (min^-1); guide: L1MC piRNA 5'p-UAACUAAAUACUAUGCAAGCUGUAGG; MIWI and MILI are mouse PIWI proteins and EfPiwi is from a freshwater sponge; tags in brackets are library labels; higher = faster piRNA-guided slicing of the target", "conditions": "auxiliary factor: 500 nM mouse GTSF1", "method_in_brief": "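The method was Cleave-'n-Seq, in which uncleaved targets from a transcribed, DNA-blocked target RNA library were sequenced after exposure to active affinity-purified piRISC carrying one synthetic guide, with or without GTSF1 partner protein. Reactions contained 0.1 nM library, 1 nM piRISC and, where present, 500 nM GTSF1 in HEPES–potassium acetate buffer at 33 °C for 0–8 or 0–960 min. Reads were normalised to depth and to weakly complementary targets, three trials were pooled, and k3 was capped at 0.0001 min^-1. The pre-steady-state cleavage rate came from a burst-and-steady-state fit.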", "values": [{"sequence": "UCCUGGAUGAGCUUGCAUAGAAUUAAGUUA", "pre-steady-state target cleavage rate": "0.00512 ± 0.0037"}, {"sequence": "UCCUGGAUGUGCUUGCAUUGUAUUUAGAUA", "pre-steady-state target cleavage rate": "0.0503 ± 0.009"}, {"sequence": "UCCUCCUACAGCUUGCAUAGUAAAUAGAAA", "pre-steady-state target cleavage rate": "0.0692 ± 0.02"}, {"sequence": "UCCUGGUACAGCUUGCAUUGUAUUUACAAA", "pre-steady-state target cleavage rate": "0.0165 ± 0.0077"}, {"sequence": "UCCUGGAUCAGCUUGCAUAGUAUAUACUUA", "pre-steady-state target cleavage rate": "0.0182 ± 0.0062"}, {"sequence": "UCCUGGAUGAGCUUGCAUAGUAAUAAGUUA", "pre-steady-state target cleavage rate": "0.202 ± 0.045"}, {"sequence": "UCCUGCUACAGCUUGCAUUCAAUUUAGUUA", "pre-steady-state target cleavage rate": "0.00485 ± 0.0037"}, {"sequence": "UCCUCCUACAGCUUGCAUAGUUAUUUCAAA", "pre-steady-state target cleavage rate": "0.0507 ± 0.016"}, {"sequence": "UCCUGGUACAGCUUGCAAAGUAUUUACUUA", "pre-steady-state target cleavage rate": "0.0515 ± 0.015"}, {"sequence": "UCCUGGAACAGCUUGCAUAGUAUUUAGAUA", "pre-steady-state target cleavage rate": "0.137 ± 0.025"}, {"sequence": "UCCUGCUACAGCUUGCAUUCUAUUUAGUAA", "pre-steady-state target cleavage rate": "0.0252 ± 0.0088"}, {"sequence": "UCCUGGAUGUCGAUGCAUAGUAUUUACUUA", "pre-steady-state target cleavage rate": "0.0276 ± 0.01"}, {"sequence": "UCCUCCUACAGCAACCAUAGUAUUUAGAAA", "pre-steady-state target cleavage rate": "0.0741 ± 0.02"}, {"sequence": "UCCUGGAUGUGCUUGCAUAGUCAUUUAGUUA", "pre-steady-state target cleavage rate": "0.00678 ± 0.0044"}, {"sequence": "UCCUGGAUCAGCUUGCAAUGUAUUUAGAAA", "pre-steady-state target cleavage rate": "0.0496 ± 0.013"}, {"sequence": "UCCUGGAUGUCGAACGAUAGUAUUUAGUAUA", "pre-steady-state target cleavage rate": "< 0.0001"}, {"sequence": "UCCUGCUACAGCUUCCAUAGUAUUUUGUUA", "pre-steady-state target cleavage rate": "0.00554 ± 0.0042"}, {"sequence": "UCCUGGAUGUGCUUCCAUUGUAUUUAGUUA", "pre-steady-state target cleavage rate": "0.0206 ± 0.0071"}, {"sequence": "UCCUGGAUGUCCUUGCAUAGUAAUUUGUUA", "pre-steady-state target cleavage rate": "0.0222 ± 0.0085"}, {"sequence": "UCCUGGAUGUGCUUGCAUAGUAUAUAGUAA", "pre-steady-state target cleavage rate": "0.0253 ± 0.0079"}, {"sequence": "UCCUGGAUGUCCAUGCAUUGUAUUUAGUUA", "pre-steady-state target cleavage rate": "0.0108 ± 0.0042"}, {"sequence": "UCCUGGAUGUCGAUGCAUACUAUUUAGUUA", "pre-steady-state target cleavage rate": "0.0178 ± 0.0056"}, {"sequence": "UCCUGGUACACGAUGCAUAGUAUUUAGUAA", "pre-steady-state target cleavage rate": "0.186 ± 0.042"}, {"sequence": "UCCUGGAUGUCGAACGAUAGUAAUAAGUUA", "pre-steady-state target cleavage rate": "< 0.0001"}]}]}
